Assay results reported in publication PMC4336329 (PLoS ONE, 2015).
About 14,000 (4.5%) of roughly 310,000 compounds showed an effect of 50% or more. The effect is printed as a negative number. The sample holds strong results, similar compounds and a random draw of the others, so the mix is not that of the screen.

target: human ether-à-go-go-related gene (hERG) potassium channel (human, UniProt Q12809); experiment: primary screen, population patch clamp on CHO cells stably expressing hERG; higher = less effect of the substance
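Also: peak tail current of the secondary pulse compared with the same well before compound.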

human ether-à-go-go-related gene (hERG) potassium channel, sequence (Q12809 whole entry, looked up): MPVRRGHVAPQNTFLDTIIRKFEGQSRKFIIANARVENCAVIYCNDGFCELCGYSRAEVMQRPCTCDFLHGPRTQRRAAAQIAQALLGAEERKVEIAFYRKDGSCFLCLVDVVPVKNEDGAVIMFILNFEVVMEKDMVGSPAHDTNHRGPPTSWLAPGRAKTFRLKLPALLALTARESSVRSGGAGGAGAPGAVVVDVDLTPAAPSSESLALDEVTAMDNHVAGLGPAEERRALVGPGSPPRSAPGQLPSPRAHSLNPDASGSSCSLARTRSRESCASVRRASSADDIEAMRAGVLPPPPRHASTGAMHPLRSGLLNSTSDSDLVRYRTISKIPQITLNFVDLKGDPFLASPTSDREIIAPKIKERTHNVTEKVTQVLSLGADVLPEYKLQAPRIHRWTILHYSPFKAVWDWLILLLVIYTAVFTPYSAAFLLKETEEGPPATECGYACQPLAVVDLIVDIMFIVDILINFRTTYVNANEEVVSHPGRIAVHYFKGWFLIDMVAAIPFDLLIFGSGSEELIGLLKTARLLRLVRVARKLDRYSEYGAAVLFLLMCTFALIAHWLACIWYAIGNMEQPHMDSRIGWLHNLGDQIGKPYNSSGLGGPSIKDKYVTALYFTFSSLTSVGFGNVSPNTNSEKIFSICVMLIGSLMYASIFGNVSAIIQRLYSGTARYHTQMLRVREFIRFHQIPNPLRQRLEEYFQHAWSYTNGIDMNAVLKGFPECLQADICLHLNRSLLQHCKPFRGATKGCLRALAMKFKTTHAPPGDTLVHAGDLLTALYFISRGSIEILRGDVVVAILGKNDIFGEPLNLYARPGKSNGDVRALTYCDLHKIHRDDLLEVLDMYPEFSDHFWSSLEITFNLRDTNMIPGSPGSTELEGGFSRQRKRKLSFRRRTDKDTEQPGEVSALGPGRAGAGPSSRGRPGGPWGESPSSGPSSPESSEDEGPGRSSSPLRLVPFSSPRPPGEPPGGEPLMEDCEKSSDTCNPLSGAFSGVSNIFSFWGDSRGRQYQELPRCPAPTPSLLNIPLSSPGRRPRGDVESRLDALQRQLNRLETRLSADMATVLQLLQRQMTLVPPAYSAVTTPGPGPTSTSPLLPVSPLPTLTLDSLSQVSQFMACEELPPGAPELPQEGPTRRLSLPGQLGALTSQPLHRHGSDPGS

Row | SMILES | hERG current change (%, negative = inhibition) at 10uM [%]
1 | CS(=O)(=O)c1nc(S(=O)(=O)c2ccc(Cl)cc2)c(NCCN2CCOCC2)s1 | -31.6
2 | Cc1nc(=S)c2c([nH]1)-c1ccccc1CC21CCCCC1 | 10.8
3 | CCOCCCNc1nc2nc3ccc(C)cn3c(=O)c2cc1C(=O)NCC1CCCO1 (centres unmarked) | -77.7
4 | COc1ccc(N2CCN(C(=O)CSc3ccccc3N)CC2)cc1 | 3.07
5 | N#CC(C#N)=C1C=CC=CN1/C(=C\c1ccccc1Cl)C(=O)c1ccccc1 | 8.73
6 | CCOc1ccc(C(=O)CCN2CCCCCC2)cc1.Cl | -38.4
7 | C=CCn1c(CSc2nnc(-c3ccccc3)n2C)n[nH]c1=S | 16.7
8 | Cl.O=C(CN1CCN(c2ccc(F)cc2)CC1)NCc1cccs1 | -15.4
9 | O=C(CN1CCCCC1)NNc1nc(-c2ccccc2)c2cc(Br)ccc2n1 | -55.4
10 | CCN(Cc1ccccc1)C(=O)C1CCN(C/C(C)=C/c2ccccc2)CC1.O=C(O)C(=O)O | -70.4
11 | Cc1ccc(N2C(=O)NC(=O)C(CCc3ccncc3)(Cc3cccc(Cl)c3Cl)C2=O)cc1 (centres unmarked) | 6.14
12 | OC(CCN1CCOCC1)c1ccccc1 (centres unmarked) | 4.54
13 | O=C(COc1cccc2c1CCN(Cc1ccc(Cl)cc1)C2=O)N1CCOCC1 | -60.2
14 | COc1ccc(N2CCN(C(=O)c3ccc(-n4nc(C)cc4C)cc3)CC2)cc1 | -19.4
15 | CCCCN(C(=O)c1cc2c(s1)CCC2)c1c(N)n(CCCC)c(=O)[nH]c1=O | -0.537
16 | COC(=O)CCCNC(=O)c1ccc(OC2CCN(CCc3ccccc3)CC2)cc1 | -47.7
17 | COC(=O)c1cccc(NC(=O)c2ccco2)c1 | 4.02
18 | CCOc1ncccc1C(=O)NNC(=O)c1ccc(NS(=O)(=O)c2cccs2)cc1 | 13
19 | O=C1c2ccccc2S(=O)(=O)N1CC(O)Cn1c2ccccc2c2ccccc21 (centres unmarked) | 3.03
20 | Cc1cccc(NC(=S)Nc2ccc3cn[nH]c3c2)c1 | 1.96
21 | CCOP(=O)(OCC)C(NC(=O)Nc1cccc(Cl)c1)c1ccccc1 (centres unmarked) | 5.75
22 | Cn1nnnc1SCC(=O)Nc1nn(-c2ccccc2)nc1C(N)=O | -13.8
23 | CC(NC(=O)c1ccc(C#N)cc1)C1CC2CCC1C2 (centres unmarked) | -58.8

Row | SMILES | hERG current change (%, negative = inhibition) at 10uM [%]
24 | CCOC(=O)c1[nH]ncc1[C@@H]1C[C@H]2CN(Cc3cccc(Cl)c3)C(=O)[C@]23CCCN13 | -27.4
25 | COc1cccc(CNC(=O)CCC2CCCN(C(=O)CCc3c(C)noc3C)C2)c1 (centres unmarked) | -2.56
26 | COc1ccc2nc(C)cc(Nc3ccc(N4CCN(C)CC4)cc3)c2c1 | -1.75
27 | CCOC(=O)Nc1ccc2c(c1)nc(CN1CCCCC1)n2C | -7.84
28 | CCOc1cc2nc(-c3ccc(OC)c(OC)c3)nc(N3CCOCC3)c2cc1OC | -15.5
29 | CC(=O)c1ccc(N2CCN(C(=O)c3nn(C)c4c3CS(=O)(=O)c3ccccc3-4)CC2)cc1 | -64.5
30 | Cc1cc(=O)oc2c(CN3CCCC3)c(O)c(Cl)cc12 | 5.35
31 | Cc1ccn2c(NC(=O)c3cccs3)c(-c3ccccc3)nc2c1 | -0.701
32 | CCCNC(=O)C1(CC2CC(c3ccccc3)=NO2)CCN(C(=O)C2(C)CC2)CC1 (centres unmarked) | -17
33 | Cc1cccc(NC(=O)CN2C(=O)N/C(=C\c3ccc(N4CCOCC4)cc3)C2=O)c1 | 9.92
34 | CC(=O)Nc1cc(C(C)C)c(O)c(C(C)C)c1 | -4.37
35 | Cc1csc(=O)n1CCC(=O)OCc1nnc(-c2ccccc2)o1 | -8.45
36 | O=C(Nc1ccc(O)cc1)c1cc2n(n1)C(C(F)(F)F)CC(c1ccco1)N2 (centres unmarked) | -5.45
37 | COc1cc(OC)c(NC(=O)CCNC(=O)Cn2ccc3ccccc3c2=O)cc1Cl | 7.45
38 | O=C(NCc1ccc(F)cc1)C(c1ccc(F)cc1)N(C(=O)c1csnn1)C1CC1 (centres unmarked) | 9.3
39 | COc1cnc(SCc2c(Cl)cccc2Cl)nc1Cl | -1.4
40 | CC12CCC(=O)N1C(C(=O)Nc1ccc(F)cc1)CS2 (centres unmarked) | 12.4
41 | O=C(NCCc1ccccc1)C(=O)NCC(c1ccco1)N1CCOCC1 (centres unmarked) | 23.8
42 | CCc1ccc2c(c1)c1nc(C)sc1n2CC | -5.89
43 | O=[N+]([O-])c1ccc(N2CCN(c3ccccc3O)CC2)c(Cl)c1 | 9.9
44 | COc1cccc(C(C(=O)NC2CCCC2)N(C(=O)c2ccco2)c2ccc(-n3cnnn3)c(C)c2)c1OC (centres unmarked) | 8.33
45 | CCCCNC(=O)CSc1nc2ccc(N3CCOCC3)cc2c(=O)n1CCc1ccccc1 | -19.3
46 | O=C(O)c1ccc(/C=C/c2nc3ccccc3c(=O)[nH]2)cc1 | 17.5

Row | SMILES | hERG current change (%, negative = inhibition) at 10uM [%]
47 | C=Cc1ccc2c(c1)OCCOCCOCCOCCOCCO2 | -71.2
48 | Cc1noc(C)c1COc1ccc(C(=O)Nc2ncccc2O)cc1 | 11.5
49 | Cc1cc(C(=O)CN2C(=O)c3ccccc3C2=O)c(C)n1C1CC1 | -1.31
50 | O=C(N=C1SC2CS(=O)(=O)CC2N1Cc1ccc(F)cc1)C1CCCO1 (centres unmarked) | -5.58
51 | O=[N+]([O-])c1ccc(OCC(O)CNCCNc2nccc(C(F)(F)F)n2)cc1 (centres unmarked) | -79.2
52 | Nn1c(COc2ccccc2F)nnc1SCC(=O)NC1CCS(=O)(=O)C1 (centres unmarked) | -7.72
53 | CC(COc1ccccc1)N1CCC(CO)(Cc2ccccc2)CC1 (centres unmarked) | -50.6
54 | COc1ccc(CNC(=O)C2CCN(S(=O)(=O)c3cccnc3)CC2)cc1 | 12.9
55 | CCN(Cc1ccccc1)C(=O)CCc1nnc(CCCc2ccccc2)o1 | 21.1
56 | Cc1ccccc1OC1C(=O)N(CC2CCCO2)C1c1ccc2c(c1)OCO2 (centres unmarked) | -55.8
57 | COc1ccc(CC(=O)N/N=C/c2cccn2-c2ccc([N+](=O)[O-])cc2)cc1OC | -37.9
58 | COc1ccc(O)c(C(=O)c2coc(=N)c(C(=O)Nc3ccc(SC(F)F)cc3)c2)c1 | -69.9
59 | CCn1c(SCC(=O)Nc2cc(C)on2)nc2c(c1=O)SC(C)C2 (centres unmarked) | -4.2
60 | Cc1ccc(C2=NN(CCC(=O)NCc3ccc4c(c3)OCO4)C(=O)CC2)cc1 | -69.7
61 | COc1ccccc1NC(=O)CSc1nc2nc(C)cc(C)c2c(=O)[nH]1 | 4.82
62 | CC/C=C/C(=O)N1CC2(CC(c3cccc(NC(=O)COc4ccc(Cl)cc4)c3)=NO2)C[C@H]1C(N)=O (some centres unmarked) | -64.7
63 | Cc1ccccc1N1CCN(C2CCCN(C(=O)CCC(=O)N(C)C)C2)CC1 (centres unmarked) | 9.34
64 | CCCCOc1ccc(/C(O)=C2/C(=O)C(=O)N(CCCOC)C2c2ccncc2)cc1 (centres unmarked) | 18.2
65 | Cc1cc(N2CCN(C)CC2)nc(-c2ccccc2O)n1 | -41.9
66 | COc1ccc(C2=NOC3(CC(=O)N(c4ccc(C)cc4)C3=O)C2)c(OC)c1 (centres unmarked) | 4.08
67 | O=C(COC(=O)CCSc1ccccc1)NCc1ccccc1Cl | 22.4
68 | COc1cccc(-c2nn(-c3ccccc3)cc2CN(C)C(C)c2ccncn2)c1 (centres unmarked) | -15.6
69 | Cl.O=S(=O)(c1ccc2ccccc2c1)N(CC(O)CN1CCOCC1)c1ccccc1 (centres unmarked) | -47.9

Row | SMILES | hERG current change (%, negative = inhibition) at 10uM [%]
70 | CCO[C@H]1OC(C(=O)N2CCN(Cc3ccccc3)CC2)=C[C@@H](c2cn(C(C)=O)c3ccccc23)[C@@H]1CCCO | -54
71 | Cc1ccc(C(=O)N/C(=C/C=C\c2ccccc2)C(=O)NCc2ccco2)cc1 | -27.7
72 | CCn1cc(C(=O)N2CCc3ccccc32)c(=O)c2cc(S(=O)(=O)N3CC(C)CC(C)C3)ccc21 (centres unmarked) | -43.8
73 | C/C(Cn1cnc([N+](=O)[O-])n1)=N\NC(=O)c1cccc(F)c1 | 6.43
74 | O=C(c1ccc2oc(CCc3ccccc3)nc2c1)N1CCC(O)CC1 | 14.9
75 | CSCC(C)N1CCC(CO)(CCc2ccccc2)CC1 (centres unmarked) | -29.4
76 | NC(=O)C1CCN(c2oc(-c3ccccc3)nc2S(=O)(=O)c2ccc(Br)cc2)CC1 | -55.9
77 | COCc1cc(CN2CCN(Cc3ccsc3)C(CCO)C2)ccc1OC (centres unmarked) | -82.9
78 | Cc1cc(C)n2nc(C(=O)OCC(=O)Nc3ccc4c(c3)OCCO4)nc2n1 | 3.56
79 | CC(=O)Nc1cccc(NC(=O)CSc2ccc(-c3cccnc3)nn2)c1 | 7.43
80 | Cn1ccnc1C1CCCCN1Cc1nc(-c2ccc(Cl)cc2)no1 (centres unmarked) | -23.1
81 | CN(C)CCCNc1ccc(S(N)(=O)=O)cc1[N+](=O)[O-] | -13.1
82 | CC1Oc2ccccc2N(CC(=O)NCc2ccccc2)C1=O (centres unmarked) | 6.53
83 | CNC(=S)N/N=C/c1cccc(OCc2ccccc2F)c1 | 18.3
84 | CN(CC(=O)Nc1ccc(F)c(F)c1F)C(=O)c1ccc(=O)[nH]c1 | 0.382
85 | COc1cc(/C=C/C(=O)OCC(=O)NCC(=O)Nc2cccc(C)c2C)ccc1OC(F)F | -25.7
86 | Cc1ccc(C(=O)N2CCN(C(=O)c3ccco3)CC2)cc1NC(=O)c1ccco1 | -44.1
87 | O=C(Nc1cccc(C(=O)N2CCCC2)c1)c1ccccc1 | 2.2
88 | Cn1c(Sc2ccc([N+](=O)[O-])cc2C(F)(F)F)nnc1-c1ccccc1 | -55
89 | COc1ccccc1NC(=O)c1ccc(-c2ccccc2[N+](=O)[O-])o1 | 26.7
